These results are taken from PubChem BioAssay AID1850 (Southern Research Specialized Biocontainment Screening …, 2009).

The campaign covered roughly 310,000 compounds. About 1,000 (0.32%) were called active. The rule behind the calls is not given here. Only a sample is shown. Entries with a potency or affinity are not part of this list.

The term inhibition denotes the change of the read-out against control, counted positive when it falls.

The nature of this test: PhoP regulon inhibitors, Salmonella typhi PhoP promoter GFP reporter, confirmatory (AID 1850).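 Note: 0% = induced wells with vehicle and 100% = uninduced wells.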 The settings on record: fluorescence, 4 h, at 50 µM, stronger effect = higher value.
In the case of `O=C(Nc1ccccc1C(F)(F)F)N1CCN(c2ccccn2)CC1`, the inhibition is 5.82% (inactive).

With `O=C(C1CC(c2ccccc2O)=NO1)N1CCc2ccccc2C1` (stereo not given), the inhibition was -3.18% (inactive).

Regarding `O=C(C[n+]1cccc(CNC(=O)c2ccc(OC(F)F)cc2)c1)Nc1cccc(C(F)(F)F)c1`, the inhibition is 1.69% (inactive).

For `O=C(C[n+]1cccc(CNC(=O)c2ccc(OC(F)F)cc2)c1)Nc1ccc(F)cc1`, the inhibition was -3.3% (inactive).

`O=C(COC(=O)C1=COCCO1)Nc1ccc(F)cc1`: the inhibition is 2.51% (inactive).

With `Cc1ccc(SCC(=O)Nc2ccc3c(c2)C(=O)NC3=O)cc1`, the inhibition was 5.23% (inactive).

With `Oc1ccc(C23CC4CC(CC(C4)C2)C3)cc1O`, the inhibition was 0.69% (inactive).

`Oc1ccccc1CNCC12CC3CC(CC(C3)C1)C2`: the inhibition was 6.43% (inactive).

Regarding `C=CCNC(=O)c1cccc(OC2CCN(CC(C)(C)C)CC2)c1`, the inhibition is -1.47% (inactive).

For the compound `O=C(Nc1cccc(S(=O)(=O)N2CCCC2)c1)c1ccncc1`, the inhibition is -14.8% (inactive).

Consider `Nc1c(Cl)ncnc1N/N=C/c1ccncc1`, for which the inhibition was 5.13% (inactive).

On to `Nc1c(Cl)ncnc1N/N=C/c1ccc2ccccc2n1`, for which the inhibition was 8.37% (inactive).

As to `O=C(C[n+]1cc(Br)cc2ccccc21)c1ccccc1`, the inhibition was 22% (inactive).

For the compound `O=C(C[n+]1cc(Br)cc2ccccc21)c1ccc(Br)cc1`, the inhibition is 5.62% (inactive).

Consider `CCCNC(=O)CSc1nnc(-c2ccc(F)cc2)o1`, for which the inhibition is -7.43% (inactive).

Consider `CC1CN(CC(O)COc2ccc(C#N)cc2)CCN1CC(O)COc1ccc(C#N)cc1` (stereo not given), for which the inhibition was 9.68% (inactive).

As to `O=C(Cc1cccs1)Nc1cccc([N+](=O)[O-])c1`, the inhibition is 0.05% (inactive).

`O=C(Nc1cccc([N+](=O)[O-])c1)Nc1cccc([N+](=O)[O-])c1`: the inhibition was 1.71% (inactive).

With `CN(C)S(=O)(=O)c1cccc(-c2csc(=Nc3ccccc3)n2CCCN2CCOCC2)c1`, the inhibition was 4.21% (inactive).

As to `Cc1ccc(C(=O)c2no[n+]([O-])c2C(=O)c2ccc(C)cc2)cc1`, the inhibition is 19.9% (inactive).

Take `COc1ccc(C(=O)c2no[n+]([O-])c2C(=O)c2ccc(OC)cc2)cc1`: the inhibition is 21.3% (inactive).

`O=C(NCCN1CCOCC1)c1ccc2c(c1)N(Cc1c(F)cccc1Cl)C(=O)c1ccccc1S2`: the inhibition was -4.77% (inactive).

Turning to `CCc1nnc(NC(=O)c2cccc(S(=O)(=O)N3CCc4ccccc43)c2)s1`, the inhibition is -12.3% (inactive).

For `Oc1c(Br)cccc1/C=N/c1ncn[nH]1`, the inhibition was -5.35% (inactive).

As to `Oc1c(Cl)cc(Cl)cc1/C=N/c1ncn[nH]1`, the inhibition is 3.2% (inactive).

On to `O=[N+]([O-])C(=C1Nc2ccccc2N1)C(Cl)=C(Cl)Cl`, for which the inhibition is -0.56% (inactive).

Regarding `O=[N+]([O-])C(=C1Nc2ccccc2N1)/C(Cl)=C(/Cl)Br`, the inhibition is -3.57% (inactive).

Turning to `Cc1ccc(S(=O)(=O)NCCC(=O)Nc2ccncc2)cc1C`, the inhibition is 9.54% (inactive).

`COCCNC(=O)C1CC(c2ccc(F)cc2)=NO1` (stereo not given): the inhibition is -13.4% (inactive).

For the compound `Cc1ccc(S(=O)(=O)N2CCCC2C(=O)NCc2ccccc2F)cc1` (stereo not given), the inhibition was -7.81% (inactive).

Take `CCN(CC)CCCn1c2c(c(SCC(=O)Nc3ccc4c(c3)OCCO4)nc1=O)CCC2`: the inhibition was 11.9% (inactive).

Regarding `Cc1ccsc1CN(C)C(=O)CCc1nnc(COc2ccccc2)o1`, the inhibition is -5.48% (inactive).

As to `Cc1ccc(OCC(=O)N/N=C\c2c(C)n(C)c3ccccc23)c([N+](=O)[O-])c1`, the inhibition is -4.6% (inactive).

For `Cc1[nH]n(-c2ccccc2)c(=O)c1/C=N/NC(=O)COc1ccccc1[N+](=O)[O-]`, the inhibition was -5.18% (inactive).

Turning to `COCCNC(=O)c1onc(CS(=O)(=O)c2cc(C)cc(C)c2)c1C(=O)NCCOC`, the inhibition is 5.4% (inactive).

As for `O=C(NCc1ccc2c(c1)OCO2)c1cccc([N+](=O)[O-])c1`, the inhibition was -1.83% (inactive).

Consider `COc1ccc(/C=C2/C(=O)N(c3nc4ccccc4s3)N=C2CSc2ccc(Cl)cc2)cc1`, for which the inhibition was 3.84% (inactive).

As for `CC(C)N1CCc2c(sc(NC(=O)c3ccc([N+](=O)[O-])o3)c2C(N)=O)C1`, the inhibition was -4.77% (inactive).

With `NC(=O)c1c(NC(=O)c2ccc([N+](=O)[O-])o2)sc2c1CCCC2`, the inhibition is -5.17% (inactive).

With `Cn1c(=O)cc(OCCCC(=O)NCc2cccnc2)c2ccccc21`, the inhibition was 0.57% (inactive).

As for `COc1ccccc1N1C(=O)c2cccnc2C1=O`, the inhibition is -1.48% (inactive).

`CCc1ccc(/C=C/C(=O)c2cc(Br)ccc(=O)c2O)cc1`: the inhibition is -13.9% (inactive).

Turning to `Cc1cccc(/C=C/C(=O)c2cc(Br)ccc(=O)c2O)c1`, the inhibition was 4.56% (inactive).

On to `CCOC(=O)C1(CC)CC(CSc2nc3ccccc3[nH]2)OC1=O` (stereo not given), for which the inhibition was 5.22% (inactive).

Consider `O=C(O)c1cccnc1Sc1ccccc1Cl`, for which the inhibition is -7.16% (inactive).

Consider `Clc1ccccc1N1CCN(Cc2c[nH]c3ccccc23)CC1`, for which the inhibition is -13.8% (inactive).

Consider `c1ccc(CN2CCN(Cc3c[nH]c4ccccc34)CC2)cc1`, for which the inhibition was 1.99% (inactive).

On to `Nc1ccccc1SC(C[N+](=O)[O-])c1ccccc1` (stereo not given), for which the inhibition was 15.4% (inactive).

Turning to `Nc1ccc(Sc2ccc([N+](=O)[O-])cc2)cc1`, the inhibition is -7.65% (inactive).

Consider `COc1cc(/C=N/NC(=O)c2ccncc2)ccc1Oc1ccc([N+](=O)[O-])cn1`, for which the inhibition is 4.23% (inactive).

On to `COc1ccc(OCC(O)CNCc2ccco2)cc1` (stereo not given), for which the inhibition was 0.683% (inactive).

In the case of `O=c1c2ccccc2n(CC(O)CN2CCCCC2)c2ccccc12` (stereo not given), the inhibition was -2.95% (inactive).

On to `OC(CNCc1ccco1)Cn1c2ccccc2c2ccccc21` (stereo not given), for which the inhibition is 1.11% (inactive).

For the compound `OC(CN1CCCCC1)Cn1c2ccccc2c2ccccc21` (stereo not given), the inhibition was -5.86% (inactive).

With `CC1(C)CC(OC(=O)c2ccco2)CC(C)(C)N1O`, the inhibition was -11.8% (inactive).

For `CCn1nc(C(=O)OCC(=O)N(CC(C)C)c2c(N)n(Cc3ccccc3)c(=O)[nH]c2=O)c2ccccc2c1=O`, the inhibition was -10.1% (inactive).

On to `Cc1csc(NC(=O)CSc2nnc3c4ccccc4nc(C(C)(C)C)n23)n1`, for which the inhibition was -6.02% (inactive).

In the case of `CN(C)/C=C/c1onc(-c2c(F)cccc2Cl)c1C#N`, the inhibition was -0.05% (inactive).

Regarding `Brc1ccc(-c2cn3c(n2)CCc2ccc4cccnc4c2-3)cc1`, the inhibition is 1.82% (inactive).

Consider `COc1ccc(-n2c(-c3ccc(Br)cc3)c[n+]3c2CCc2ccccc2-3)cc1`, for which the inhibition was 13.6% (inactive).
